Measurements: PubChem BioAssay (Tox21)
Inconclusive results are not listed. A call without a number means that no potency is given here. The source made the active and inactive calls. The call rests on the fitted dose curve; in most records, active means well fitted inhibition curve with a large enough effect in the repeat runs; inconclusive means weak or mixed curves; inactive means no such curve, though single readings can be large or run the other way.
Potency means the concentration at half of the fitted maximal effect.

Test: qHTS assay to identify small molecule antagonists of the thyroid receptor (TR) signaling pathway (AID 743065); further: nearly all actives have a fitted effect of over 55% in size
Details: GH3.TRE-Luc, T3-stimulated luciferase inhibition, 23.5 h; series mostly up to 70.3 µM
From the text: U.S. Tox21 Program National Center for Advancing Translational Sciences [NCATS] NIH Chemical Genomics Center [NCGC] U.S. Environmental Protection Agency [EPA] National Institutes of Environmental Health Sciences [NIEHS] National Toxicology Program [NTP] U.S. Food and Drug Administration [FDA] Tox21 Assay Overview: Thyroid receptor (TR), a nuclear hormone receptor, plays an important role in development, proliferation, differentiation, metabolism, brain function, and cardiovascular system. […] To profile the Tox21 10K compound library in TR signaling, a cell-based GH3-TRE-Luc assay (GH3.TRE-Luc cell line, developed by the laboratory of Dr. Albertinka J. Murk, Wageningen University) was used to measure the inhibition of TR. GH3 (rat pituitary tumor) cells stably expressing a TR activity sensor consisting of two TR response elements and a luciferase reporter gene.
Tox21 Assay Protocol Summary: GH3.TRE-Luc cells were dispensed at 1500 cells/4 uL/well into 1536-well white solid bottom plates using a Multidrop Combi dispenser (Thermo Fisher Scientific Inc., Waltham, MA). After the assay plates were incubated at 37 C for 4 hours, 23 nL of library compound or DMSO controls was transferred to the assay plates by a pintool station (Kalypsys, San Diego, CA), followed by addition of 1 ul of T3 (1 nM, final concentration in the wells) to stimulate TR transactivation. The assay plates were incubated at 37 C for 23.5 h, and then 1 uL of CellTiter-Fluor reagent (Promega, Madision, WI) of measuring cytotoxicity was added to each well using a Bioraptr Flying Reagent Dispenser (FRD) workstation (Beckman Coulter, Indianapolis, IN, USA). The plates were incubated at 37 C and 5% CO2 for additional 30 min, and fluorescence intensity was measured by a ViewLux plate reader (PerkinElmer, Shelton, CT). For measuring luciferase reporter gene activity, 4 uL of ONE-Glo Luciferase Assay reagent (Promega) was added to each well using a Bioraptr FRD (Beckman Coulter), followed by 30 min incubation at room temperature. The luminescence intensity of plates was recorded by a ViewLux plate reader (PerkinElmer, Shelton, CT).
With Cc1ccc([N+](=O)[O-])c(N)c1 the Potency was “inactive”. For C=CCCCCCCCCO, the Potency was “inactive”. With Cc1c(N)cccc1N the Potency was “inactive”. In the case of CC1=C2[C@H](/C=C(\C)C(=O)O)CC[C@@H](C)[C@H]2CC1, the Potency is reported as “inactive”. With CCCCCCCOC(=O)CCC the Potency was “inactive”. With COc1cc(C)ccc1C(C)C the Potency was “inactive”. For Cc1ccc([N+](=O)[O-])cc1Cl, the Potency was “inactive”. For CCCCCOc1ccc(C2SC(=O)NC2=O)cc1OCC (stereo not given), the Potency was 2.37 µM (active). With O=C(Cl)c1cccc([N+](=O)[O-])c1 the Potency was “inactive”. In the case of CC(C)(C)C1CCCCC1=O (stereo not given), the Potency is reported as “inactive”. In the case of CN1CCC[C@@H]1Cc1c[nH]c2ccc(CCS(=O)(=O)c3ccccc3)cc12, the Potency is reported as 21.1 µM (active). With Cc1ccc(C(C)C)cc1O the Potency was “inactive”. In the case of CC1=NN(c2cc(Cl)c(S(=O)(=O)O)cc2Cl)C(=O)C1N=Nc1ccc(S(=O)(=O)O)cc1 (stereo not given), the Potency is reported as “inactive”. For Cc1cccc(C)c1NC(=O)CN1CCCCCC1, the Potency was “inactive”. With COC(=O)c1ccc(OC)cc1 the Potency was “inactive”. With CCOc1ccc(OCC)c(Cl)c1 the Potency was “inactive”. With CCOc1ccc(NS(=O)(=O)c2ccc(N)cc2)nn1 the Potency was “inactive”. For CCOc1ccc2nc(N)sc2c1, the Potency was “inactive”. With CCCCN1C[C@H](O)[C@@H](O)[C@H](O)[C@H]1CO the Potency was “inactive”. In the case of CC1(C)S[C@@H]2[C@H](NC(=O)C(C(=O)O)c3ccccc3)C(=O)N2[C@H]1C(=O)O (stereo not given in full), the Potency is reported as “inactive”. In the case of C=CCCC=C, the Potency is reported as “inactive”. For CN1CCN(c2c(F)cc3c(=O)c(C(=O)O)cn4c3c2SCC4)CC1, the Potency was “inactive”. With O=C1CCCc2ccccc21 the Potency was “inactive”. For CC/C=C\CCOC(=O)C(C)C, the Potency was “inactive”. For CCOC(=O)C(Br)c1ccccc1 (stereo not given), the Potency was “inactive”. With CCC(=O)O[C@]1(C(=O)SCF)[C@H](C)C[C@H]2[C@@H]3C[C@H](F)C4=CC(=O)C=C[C@]4(C)[C@@]3(F)[C@@H](O)C[C@@]21C the Potency was “inactive”. In the case of COC(=O)N[C@H](C(=O)N[C@@H](Cc1ccccc1)[C@@H](O)CN(Cc1ccc(-c2ccccn2)cc1)NC(=O)[C@@H](NC(=O)OC)C(C)(C)C)C(C)(C)C, the Potency is reported as 26.6 µM (active). In the case of CN1CCN(C2=Nc3cc(F)ccc3Cc3ccccc32)CC1, the Potency is reported as 13.3 µM (active). In the case of CCN1CC(CCN2CCOCC2)C(c2ccccc2)(c2ccccc2)C1=O (stereo not given), the Potency is reported as “inactive”. For CCOC(=O)COc1ccc2c(c1)CC(NCC(O)c1cccc(Cl)c1)CC2 (stereo not given), the Potency was 48.9 µM (active). With O=S(=O)(O)C(F)(F)F the Potency was “inactive”. With CN(C)C(=O)NC1(c2ccccc2)CCN(CCC[C@]2(c3ccc(Cl)c(Cl)c3)CCCN(C(=O)c3ccccc3)C2)CC1 the Potency was 11.6 µM (active). In the case of COc1nc(C)nc(NC(=O)NS(=O)(=O)c2ccccc2OCCCl)n1, the Potency is reported as “inactive”. For O=C(O)[C@@H](O)[C@H](O)[C@H](O)[C@@H](O)C(=O)O, the Potency was “inactive”. In the case of CC(C)OC(C)C, the Potency is reported as “inactive”. For CO[Si](C)(C)OC, the Potency was “inactive”. In the case of CCC/C=C/CO, the Potency is reported as “inactive”. With CCCCCCCCCC#N the Potency was “inactive”. For CC(=O)Oc1cc(C(C)C)c(OCCN(C)C)cc1C, the Potency was “inactive”. With CC(C)Nc1nc(N)nc(Cl)n1 the Potency was “inactive”.
